Experimental data: paper PMC7862700, “An all-to-all approach to the identification of sequence-specific readers for epigenetic DNA modifications on cytosine”

Columns and labels:
Test in all cases: DAPPL (digital affinity profiling via proximity ligation, sequencing); 10 mM Tris-HCl pH 7.5, 50 mM NaCl, 1 mM DTT, 4% glycerol, room temperature, 30 min; GST-TFs on glutathione beads, 16-mer random dsDNA library, 0.1% formaldehyde crosslink after washing; high values mean tight binding
[1] = biological target: T1, FLI1 (Homo sapiens, UniProt Q01543 1-452); conditions: protein: recombinant; tags: N-terminal GST; dsDNA, one strand shown
T1 sequence: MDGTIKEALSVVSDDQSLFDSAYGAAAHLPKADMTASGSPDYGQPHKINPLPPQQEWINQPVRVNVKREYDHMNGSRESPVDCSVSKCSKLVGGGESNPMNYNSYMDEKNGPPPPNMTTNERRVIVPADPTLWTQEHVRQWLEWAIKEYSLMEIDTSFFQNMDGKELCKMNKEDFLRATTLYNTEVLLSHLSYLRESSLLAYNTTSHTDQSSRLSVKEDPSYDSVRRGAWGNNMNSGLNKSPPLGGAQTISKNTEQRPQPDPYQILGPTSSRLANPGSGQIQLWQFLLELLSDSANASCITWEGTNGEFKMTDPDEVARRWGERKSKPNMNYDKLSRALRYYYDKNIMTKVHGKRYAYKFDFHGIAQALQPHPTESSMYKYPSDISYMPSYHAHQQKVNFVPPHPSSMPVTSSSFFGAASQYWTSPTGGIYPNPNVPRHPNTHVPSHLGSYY
Procedure, shortened: (§1)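 The binding signal reported is, for every hexamer, its read frequency for a factor over its read frequency for the tag-only sample. Reads came from pools of yeast-expressed, GST-fused human transcription factors on glutathione beads, barcoded with DNA and mixed with that sample, which were incubated with 200 nmole of a random double-stranded 16-mer DNA library in Tris/NaCl/DTT/glycerol buffer at room temperature for 30 min. After washing, the pools were crosslinked with 0.1% formaldehyde, proximity-ligated with BsaI/T4 ligase for 1 h at 37 °C, PCR-amplified and sequenced on an Illumina NextSeq500.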

[2] = biological target: T2, ELK1 (Homo sapiens, UniProt P19419 1-428); conditions: protein: recombinant; tags: N-terminal GST; dsDNA, one strand shown
T2 sequence: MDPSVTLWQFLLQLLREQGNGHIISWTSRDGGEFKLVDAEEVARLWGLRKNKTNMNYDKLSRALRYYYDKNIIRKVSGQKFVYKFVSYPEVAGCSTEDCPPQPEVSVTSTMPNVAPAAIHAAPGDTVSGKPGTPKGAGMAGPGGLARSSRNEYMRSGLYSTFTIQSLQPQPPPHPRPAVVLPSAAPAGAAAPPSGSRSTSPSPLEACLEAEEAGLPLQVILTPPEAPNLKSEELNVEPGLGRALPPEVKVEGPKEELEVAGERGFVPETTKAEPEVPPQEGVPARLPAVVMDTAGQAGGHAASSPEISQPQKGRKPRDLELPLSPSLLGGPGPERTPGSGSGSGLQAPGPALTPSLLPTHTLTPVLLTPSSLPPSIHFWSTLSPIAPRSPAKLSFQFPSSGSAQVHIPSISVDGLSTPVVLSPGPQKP
Procedure, shortened: as §1

[3] = biological target: T3, GABPA (Homo sapiens, UniProt Q06546 1-454); conditions: protein: recombinant; tags: N-terminal GST; dsDNA, one strand shown
T3 sequence: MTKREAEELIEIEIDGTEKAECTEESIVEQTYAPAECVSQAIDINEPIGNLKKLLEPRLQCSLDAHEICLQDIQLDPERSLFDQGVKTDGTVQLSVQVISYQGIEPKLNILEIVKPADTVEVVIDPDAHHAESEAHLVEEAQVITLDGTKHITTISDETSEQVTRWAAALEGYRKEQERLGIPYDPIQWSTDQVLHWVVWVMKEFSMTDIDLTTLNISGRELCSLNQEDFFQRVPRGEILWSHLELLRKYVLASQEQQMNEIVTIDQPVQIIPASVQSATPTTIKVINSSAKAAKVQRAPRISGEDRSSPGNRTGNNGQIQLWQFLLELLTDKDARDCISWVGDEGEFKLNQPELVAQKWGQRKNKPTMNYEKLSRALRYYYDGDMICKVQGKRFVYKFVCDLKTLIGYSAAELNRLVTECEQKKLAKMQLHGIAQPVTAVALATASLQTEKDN
Procedure, shortened: as §1

[4] = biological target: T4, ERG (Homo sapiens, UniProt P11308 1-479); conditions: protein: recombinant; tags: N-terminal GST; dsDNA, one strand shown
T4 sequence: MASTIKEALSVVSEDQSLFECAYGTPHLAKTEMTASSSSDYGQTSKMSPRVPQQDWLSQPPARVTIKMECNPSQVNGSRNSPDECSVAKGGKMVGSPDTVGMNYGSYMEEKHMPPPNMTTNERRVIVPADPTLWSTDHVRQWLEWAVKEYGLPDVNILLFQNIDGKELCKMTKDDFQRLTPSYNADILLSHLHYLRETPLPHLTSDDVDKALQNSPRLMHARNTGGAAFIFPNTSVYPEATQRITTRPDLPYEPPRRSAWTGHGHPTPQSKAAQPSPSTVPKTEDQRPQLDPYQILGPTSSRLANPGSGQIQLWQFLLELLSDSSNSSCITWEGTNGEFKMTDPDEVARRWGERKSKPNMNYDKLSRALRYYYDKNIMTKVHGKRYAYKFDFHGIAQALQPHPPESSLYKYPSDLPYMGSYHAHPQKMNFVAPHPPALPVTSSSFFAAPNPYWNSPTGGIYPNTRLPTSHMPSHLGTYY
Procedure, shortened: as §1

[5] = biological target: ELF1 (Homo sapiens, UniProt P32519 1-619); conditions: protein: recombinant; tags: N-terminal GST; dsDNA, one strand shown
Procedure, shortened: as §1

[6] = biological target: T5, EHF (Homo sapiens, UniProt Q9NZC4 1-300); conditions: protein: recombinant; tags: N-terminal GST; dsDNA, one strand shown
T5 sequence: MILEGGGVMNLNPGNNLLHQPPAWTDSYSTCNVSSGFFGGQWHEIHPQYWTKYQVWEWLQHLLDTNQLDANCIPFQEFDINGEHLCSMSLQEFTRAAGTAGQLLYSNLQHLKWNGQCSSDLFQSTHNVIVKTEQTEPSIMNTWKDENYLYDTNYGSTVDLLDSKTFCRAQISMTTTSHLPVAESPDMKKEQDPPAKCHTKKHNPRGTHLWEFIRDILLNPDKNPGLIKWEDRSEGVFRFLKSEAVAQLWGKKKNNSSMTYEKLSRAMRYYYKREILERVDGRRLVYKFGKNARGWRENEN
Procedure, shortened: as §1

[7] = biological target: SPI1 (Homo sapiens, UniProt P17947 1-270); conditions: protein: recombinant; tags: N-terminal GST; dsDNA, one strand shown
Procedure, shortened: as §1

[8] = biological target: SPIB (Homo sapiens, UniProt Q01892 1-262); conditions: protein: recombinant; tags: N-terminal GST; dsDNA, one strand shown
Procedure, shortened: as §1

[9] = biological target: T6, ELK3 (Homo sapiens, UniProt P41970 1-407); conditions: protein: recombinant; tags: N-terminal GST; dsDNA, one strand shown
T6 sequence: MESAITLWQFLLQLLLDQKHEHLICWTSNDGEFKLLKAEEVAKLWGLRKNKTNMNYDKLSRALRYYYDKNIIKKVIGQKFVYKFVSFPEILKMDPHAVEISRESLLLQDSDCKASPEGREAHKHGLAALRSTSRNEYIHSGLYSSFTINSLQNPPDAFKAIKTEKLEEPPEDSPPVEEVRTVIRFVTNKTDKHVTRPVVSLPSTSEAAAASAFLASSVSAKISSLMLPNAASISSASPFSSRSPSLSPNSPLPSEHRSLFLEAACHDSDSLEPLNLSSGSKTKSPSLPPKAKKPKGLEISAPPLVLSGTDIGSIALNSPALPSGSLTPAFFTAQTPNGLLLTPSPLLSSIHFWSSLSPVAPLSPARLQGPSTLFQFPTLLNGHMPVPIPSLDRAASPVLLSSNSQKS
Procedure, shortened: as §1

[10] = biological target: T7, FEV (Homo sapiens, UniProt Q99581 1-238); conditions: protein: recombinant; tags: N-terminal GST; dsDNA, one strand shown
T7 sequence: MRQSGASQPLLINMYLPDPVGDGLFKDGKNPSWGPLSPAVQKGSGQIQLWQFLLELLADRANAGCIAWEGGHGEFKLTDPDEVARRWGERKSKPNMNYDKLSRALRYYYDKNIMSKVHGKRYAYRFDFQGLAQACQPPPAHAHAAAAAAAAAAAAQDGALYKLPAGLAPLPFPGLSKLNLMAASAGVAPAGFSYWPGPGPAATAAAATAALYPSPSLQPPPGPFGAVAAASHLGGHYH
Procedure, shortened: as §1

[11] = biological target: ETV5 (Homo sapiens, UniProt P41161 1-510); conditions: protein: recombinant; tags: N-terminal GST; dsDNA, one strand shown
Procedure, shortened: as §1

[12] = biological target: HSF1 (Homo sapiens, UniProt Q00613 1-529); conditions: protein: recombinant; tags: N-terminal GST; chain copies: 3; dsDNA, one strand shown
Procedure, shortened: as §1

[13] = biological target: T8, SPIC (Homo sapiens, UniProt Q8N5J4 1-248); conditions: protein: recombinant; tags: N-terminal GST; dsDNA, one strand shown
T8 sequence: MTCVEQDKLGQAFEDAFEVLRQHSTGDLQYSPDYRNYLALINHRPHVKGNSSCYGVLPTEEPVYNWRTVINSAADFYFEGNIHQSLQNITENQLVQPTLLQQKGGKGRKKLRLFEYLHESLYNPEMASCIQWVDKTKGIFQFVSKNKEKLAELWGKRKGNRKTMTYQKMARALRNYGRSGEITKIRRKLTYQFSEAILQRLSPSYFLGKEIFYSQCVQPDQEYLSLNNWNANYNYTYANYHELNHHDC
Procedure, shortened: as §1

[14] = biological target: ELF4 (Homo sapiens, UniProt Q99607 1-663); conditions: protein: recombinant; tags: N-terminal GST; dsDNA, one strand shown
Procedure, shortened: as §1

[15] = biological target: T9, ELK4 (Homo sapiens, UniProt P28324-2 1-405); conditions: protein: recombinant; tags: N-terminal GST; dsDNA, one strand shown
T9 sequence: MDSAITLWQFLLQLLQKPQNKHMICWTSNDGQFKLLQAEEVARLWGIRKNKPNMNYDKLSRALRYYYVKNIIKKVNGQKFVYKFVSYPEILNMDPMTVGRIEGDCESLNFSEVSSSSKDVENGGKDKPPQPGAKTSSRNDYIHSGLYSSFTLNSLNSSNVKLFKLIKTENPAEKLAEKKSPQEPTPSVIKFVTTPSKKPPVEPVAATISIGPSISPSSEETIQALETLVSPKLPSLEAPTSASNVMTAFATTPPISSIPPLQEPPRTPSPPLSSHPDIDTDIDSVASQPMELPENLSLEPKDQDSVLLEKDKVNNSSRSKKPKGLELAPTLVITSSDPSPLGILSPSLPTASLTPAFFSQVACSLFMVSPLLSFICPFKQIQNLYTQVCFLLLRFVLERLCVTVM
Procedure, shortened: as §1

[16] = biological target: T10, ETV2 (Homo sapiens, UniProt O00321 1-342); conditions: protein: recombinant; tags: N-terminal GST; dsDNA, one strand shown
T10 sequence: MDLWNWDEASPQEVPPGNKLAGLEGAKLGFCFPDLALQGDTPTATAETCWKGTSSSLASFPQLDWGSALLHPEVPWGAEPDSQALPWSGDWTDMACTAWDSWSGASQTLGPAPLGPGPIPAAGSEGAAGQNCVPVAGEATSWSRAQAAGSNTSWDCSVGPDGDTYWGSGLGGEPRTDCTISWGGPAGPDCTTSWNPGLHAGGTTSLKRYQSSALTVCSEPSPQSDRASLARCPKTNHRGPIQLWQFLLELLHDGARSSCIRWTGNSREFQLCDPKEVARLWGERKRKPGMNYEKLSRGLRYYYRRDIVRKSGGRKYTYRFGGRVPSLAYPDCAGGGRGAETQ
Procedure, shortened: as §1

[17] = biological target: T11, ELF3 (Homo sapiens, UniProt P78545 1-371); conditions: protein: recombinant; tags: N-terminal GST; dsDNA, one strand shown
T11 sequence: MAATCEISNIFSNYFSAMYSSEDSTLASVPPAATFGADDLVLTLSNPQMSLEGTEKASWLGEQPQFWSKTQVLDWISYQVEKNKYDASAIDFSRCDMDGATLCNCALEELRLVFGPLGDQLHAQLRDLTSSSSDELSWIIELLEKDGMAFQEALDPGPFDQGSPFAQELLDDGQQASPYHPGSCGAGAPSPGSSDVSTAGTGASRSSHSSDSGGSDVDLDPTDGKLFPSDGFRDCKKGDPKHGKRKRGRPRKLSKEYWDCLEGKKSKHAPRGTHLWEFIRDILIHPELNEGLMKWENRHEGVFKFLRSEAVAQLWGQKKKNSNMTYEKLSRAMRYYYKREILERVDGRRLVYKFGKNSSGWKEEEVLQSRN
Procedure, shortened: as §1

[18] = biological target: ETV1 (Homo sapiens, UniProt P50549 1-477); conditions: protein: recombinant; tags: N-terminal GST; dsDNA, one strand shown
Procedure, shortened: as §1

Chain of SPIB (Q01892 whole entry): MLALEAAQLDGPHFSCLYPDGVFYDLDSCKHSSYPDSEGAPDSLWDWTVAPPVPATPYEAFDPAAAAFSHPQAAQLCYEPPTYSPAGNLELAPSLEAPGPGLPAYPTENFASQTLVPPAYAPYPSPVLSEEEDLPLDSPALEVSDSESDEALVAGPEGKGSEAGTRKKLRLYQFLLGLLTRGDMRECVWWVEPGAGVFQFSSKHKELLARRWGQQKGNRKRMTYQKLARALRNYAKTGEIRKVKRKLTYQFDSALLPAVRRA
Chain of ETV1 (P50549 whole entry): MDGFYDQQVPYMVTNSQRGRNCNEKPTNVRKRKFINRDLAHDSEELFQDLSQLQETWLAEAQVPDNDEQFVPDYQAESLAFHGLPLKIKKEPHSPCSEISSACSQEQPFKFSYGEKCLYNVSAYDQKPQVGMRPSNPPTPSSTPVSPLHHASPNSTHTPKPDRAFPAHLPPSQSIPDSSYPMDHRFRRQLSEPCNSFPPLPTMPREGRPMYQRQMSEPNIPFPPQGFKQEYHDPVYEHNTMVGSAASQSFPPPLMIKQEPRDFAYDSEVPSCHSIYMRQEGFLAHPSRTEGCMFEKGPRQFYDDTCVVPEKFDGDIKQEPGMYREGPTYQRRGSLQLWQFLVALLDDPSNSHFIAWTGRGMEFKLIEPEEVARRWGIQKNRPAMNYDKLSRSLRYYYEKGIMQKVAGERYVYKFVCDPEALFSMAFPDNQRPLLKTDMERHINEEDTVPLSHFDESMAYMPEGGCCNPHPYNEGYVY
Chain of ELF4 (Q99607 whole entry): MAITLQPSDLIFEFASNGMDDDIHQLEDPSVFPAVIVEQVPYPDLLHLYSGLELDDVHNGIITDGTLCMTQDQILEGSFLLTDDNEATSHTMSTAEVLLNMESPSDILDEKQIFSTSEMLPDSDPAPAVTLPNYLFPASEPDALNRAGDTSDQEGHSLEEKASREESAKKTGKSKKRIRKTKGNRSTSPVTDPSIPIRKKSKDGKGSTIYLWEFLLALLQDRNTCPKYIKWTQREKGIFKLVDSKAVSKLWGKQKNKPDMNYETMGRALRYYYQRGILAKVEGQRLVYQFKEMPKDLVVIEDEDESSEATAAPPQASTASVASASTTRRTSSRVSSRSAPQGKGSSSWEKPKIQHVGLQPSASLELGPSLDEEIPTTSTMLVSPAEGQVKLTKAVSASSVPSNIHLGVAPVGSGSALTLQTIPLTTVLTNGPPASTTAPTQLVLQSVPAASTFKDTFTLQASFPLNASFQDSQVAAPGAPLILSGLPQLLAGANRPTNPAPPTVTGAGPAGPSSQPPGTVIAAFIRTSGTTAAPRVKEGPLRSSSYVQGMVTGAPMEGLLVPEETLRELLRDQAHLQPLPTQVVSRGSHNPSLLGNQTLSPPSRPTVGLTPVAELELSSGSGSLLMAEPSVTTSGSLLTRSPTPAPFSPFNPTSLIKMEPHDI
Chain of ELF1 (P32519 whole entry): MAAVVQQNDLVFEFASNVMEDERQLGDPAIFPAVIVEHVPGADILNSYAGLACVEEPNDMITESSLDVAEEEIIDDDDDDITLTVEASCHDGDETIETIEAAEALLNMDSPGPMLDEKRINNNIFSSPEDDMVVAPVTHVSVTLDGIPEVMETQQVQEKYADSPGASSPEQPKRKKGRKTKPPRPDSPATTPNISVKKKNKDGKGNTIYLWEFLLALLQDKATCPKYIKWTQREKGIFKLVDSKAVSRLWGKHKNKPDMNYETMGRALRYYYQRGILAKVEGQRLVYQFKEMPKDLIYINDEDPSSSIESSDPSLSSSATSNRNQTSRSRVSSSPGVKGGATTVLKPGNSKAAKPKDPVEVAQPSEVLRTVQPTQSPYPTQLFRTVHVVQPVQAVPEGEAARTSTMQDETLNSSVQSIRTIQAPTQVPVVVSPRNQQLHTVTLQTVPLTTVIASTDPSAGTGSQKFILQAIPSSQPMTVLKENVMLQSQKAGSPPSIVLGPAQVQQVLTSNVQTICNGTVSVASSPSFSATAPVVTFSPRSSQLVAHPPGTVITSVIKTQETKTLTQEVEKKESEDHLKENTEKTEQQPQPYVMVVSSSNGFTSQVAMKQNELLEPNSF
Chain of ETV5 (P41161 whole entry): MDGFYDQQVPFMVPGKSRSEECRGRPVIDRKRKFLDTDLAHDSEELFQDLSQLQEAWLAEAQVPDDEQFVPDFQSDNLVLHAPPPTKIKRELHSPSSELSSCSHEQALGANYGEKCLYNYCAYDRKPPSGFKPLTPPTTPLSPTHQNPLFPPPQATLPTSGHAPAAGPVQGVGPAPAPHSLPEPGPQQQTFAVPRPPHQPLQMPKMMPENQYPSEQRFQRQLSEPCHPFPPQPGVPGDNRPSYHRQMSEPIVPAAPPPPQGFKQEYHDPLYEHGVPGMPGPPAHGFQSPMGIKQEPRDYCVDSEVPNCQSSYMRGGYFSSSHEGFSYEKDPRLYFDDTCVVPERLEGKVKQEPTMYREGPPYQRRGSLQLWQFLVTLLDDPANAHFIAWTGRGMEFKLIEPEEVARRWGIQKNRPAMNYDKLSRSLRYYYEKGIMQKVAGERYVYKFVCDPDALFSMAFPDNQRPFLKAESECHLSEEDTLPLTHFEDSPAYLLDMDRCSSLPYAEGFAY
Chain of HSF1 (Q00613 whole entry): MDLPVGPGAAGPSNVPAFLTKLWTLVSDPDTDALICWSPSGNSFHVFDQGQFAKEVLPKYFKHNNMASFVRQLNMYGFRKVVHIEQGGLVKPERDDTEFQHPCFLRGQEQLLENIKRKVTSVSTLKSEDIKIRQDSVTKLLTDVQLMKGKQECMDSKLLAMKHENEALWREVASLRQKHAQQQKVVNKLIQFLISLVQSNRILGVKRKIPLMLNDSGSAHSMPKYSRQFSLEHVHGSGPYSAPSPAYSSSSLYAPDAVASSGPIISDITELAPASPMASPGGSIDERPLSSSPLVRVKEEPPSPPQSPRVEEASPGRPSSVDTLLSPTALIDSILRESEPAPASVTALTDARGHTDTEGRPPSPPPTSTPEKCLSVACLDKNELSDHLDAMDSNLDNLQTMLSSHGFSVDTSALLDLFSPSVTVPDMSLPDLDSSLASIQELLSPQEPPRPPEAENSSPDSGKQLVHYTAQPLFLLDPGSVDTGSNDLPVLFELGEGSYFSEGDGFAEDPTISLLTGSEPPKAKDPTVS

## GATGCC
[1]
  binding signal: 1.45 fold enrichment (6-mer frequency, TF over GST control)
[2]
  binding signal: 1.36 fold enrichment (6-mer frequency, TF over GST control)
[3]
  binding signal: 1.38 fold enrichment (6-mer frequency, TF over GST control)
[4]
  binding signal: 1.41 fold enrichment (6-mer frequency, TF over GST control)
[5]
  binding signal: 1.32 fold enrichment (6-mer frequency, TF over GST control)
[6]
  binding signal: 1.41 fold enrichment (6-mer frequency, TF over GST control)
[7]
  binding signal: 1.35 fold enrichment (6-mer frequency, TF over GST control)
[8]
  binding signal: 1.26 fold enrichment (6-mer frequency, TF over GST control)
[9]
  binding signal: 1.38 fold enrichment (6-mer frequency, TF over GST control)
[10]
  binding signal: 1.41 fold enrichment (6-mer frequency, TF over GST control)
[11]
  binding signal: 1.46 fold enrichment (6-mer frequency, TF over GST control)
[12]
  binding signal: 1.08 fold enrichment (6-mer frequency, TF over GST control)
[13]
  binding signal: 1.22 fold enrichment (6-mer frequency, TF over GST control)
[14]
  binding signal: 1.31 fold enrichment (6-mer frequency, TF over GST control)
[15]
  binding signal: 1.42 fold enrichment (6-mer frequency, TF over GST control)
[16]
  binding signal: 1.28 fold enrichment (6-mer frequency, TF over GST control)
[17]
  binding signal: 1.4 fold enrichment (6-mer frequency, TF over GST control)
[18]
  binding signal: 1.36 fold enrichment (6-mer frequency, TF over GST control)
